For assay [1], the system named is Human papillomavirus type 1a protein E7 (residues 44-93). The assay is described as follows: HPV1a E7 fragment binders on microarrays, primary screen, biochemical, small-molecule microarray, residues 44-93, 635 nm fluorescence (AID 1108).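 Also: E7 fragment applied at 1 µg/mL in TBST for 1 h at 4 C; score combines spot fluorescence with its signal to noise ratio.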 The settings on record: small-molecule microarray binding, fluorescence 635 nm; higher = more signal.
The nature of assay [2]: modulators of HCV replicon luciferase signal, primary screen, HCV replication inhibitor project, Huh7 cells, luciferase reporter (AID 1109).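 Also: huh7 hepatoma cells harbouring a luciferase neomycin HCV replicon reporter; luciferase luminescence as measure of HCV replicon replication; test concentration not given here.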 The settings on record: 48 h, higher = more signal. In general terms: In antiviral work, replicon cells carry a viral genome segment that copies itself.
Assay [3] deals with Left-right determination factor 2 (Homo sapiens) (UniProt O00292). The assay is described as follows: LEFTY2 binders on small-molecule microarrays, primary screen, biochemical, small-molecule microarray, 635 nm fluorescence scan (AID 1110). The settings on record: LEFTY2 binding, higher = more signal.
The target in assay [4] is Calmodulin-1 (Homo sapiens) (UniProt P0DP23). The assay is described as follows: CALM1 binders on microarrays, EGTA buffer, profiling panel, biochemical, small-molecule microarray, Cy5-labelled CALM1 (AID 1111).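 Also: labelled calmodulin applied in Tris saline Tween buffer holding calcium plus EGTA and DTT.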 Particulars: Cy5-CALM1 binding fluorescence, higher = more signal.
Assay [5] has the same target. Put plainly: calcium-bound CALM1 binders on microarrays, profiling panel, artefact control for SMM control-protein annotation, biochemical, small-molecule microarray, Cy5-labelled CALM1, plus calcium (AID 1112).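 Also: score merges spot fluorescence with signal to noise from triplicate slides.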 The settings on record: Cy5-CALM1 binding fluorescence, higher = more signal.
Assay [6] can be described thus: small-molecule microarray binders of probe aWnt5a, primary screen, biochemical, biotinylated probe, 635/667 nm fluorescence (AID 1113).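 Also: score merges 667 nm fluorescence intensity with signal-to-noise per printed feature.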 Particulars: higher = more signal.
Assay [7] is described as follows: small-molecule microarray binders of probe aShh, primary screen, biochemical, biotinylated probe, 635/667 nm fluorescence (AID 1114).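 Also: probe is biotin-labelled aShh protein from a stem cell growth factor screen; measures binding of labelled protein to compounds printed on the slide; score merges feature fluorescence at 667 nm with signal-to-noise.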 The settings on record: higher = more signal.
The nature of assay [8]: small-molecule microarray binders of probe aNog, primary screen, biochemical, biotinylated probe, 635/667 nm fluorescence (AID 1115).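 Also: probe is biotinylated aNog protein used at 0.15 µg/mL for 1 h at 4 C; z-score combines 667 nm fluorescence of each spot with its signal to noise.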 The settings on record: higher = more signal.
For assay [9], the target named is Torsin-1A-interacting protein 1 (Homo sapiens) (UniProt Q5JTV8). The assay is described as follows: LAP1 binders from COS7 cell lysate, primary screen, small-molecule microarray, 635/667 nm fluorescence (AID 1116). Particulars: COS7-hLAP1 lysate binding, 635 nm fluorescence, higher = more signal.
Assay [10] addresses Alpha-bungarotoxin (Bungarus multicinctus) (UniProt P60615). Put plainly: alpha-bungarotoxin binders on microarray, profiling panel, artefact control for SMM control protein annotation, biochemical, small-molecule microarray, Alexa647 label, 635/667 nm fluorescence (AID 1117). The settings on record: alpha-BTX-A647 binding fluorescence, higher = more signal.

The structures appear in SMILES notation.

Alpha-bungarotoxin (Bungarus multicinctus), sequence (P60615 whole entry, looked up): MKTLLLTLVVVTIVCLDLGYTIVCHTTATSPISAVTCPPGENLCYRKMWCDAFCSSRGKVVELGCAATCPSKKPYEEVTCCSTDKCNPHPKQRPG
Torsin-1A-interacting protein 1 (Homo sapiens), sequence (Q5JTV8 whole entry, looked up): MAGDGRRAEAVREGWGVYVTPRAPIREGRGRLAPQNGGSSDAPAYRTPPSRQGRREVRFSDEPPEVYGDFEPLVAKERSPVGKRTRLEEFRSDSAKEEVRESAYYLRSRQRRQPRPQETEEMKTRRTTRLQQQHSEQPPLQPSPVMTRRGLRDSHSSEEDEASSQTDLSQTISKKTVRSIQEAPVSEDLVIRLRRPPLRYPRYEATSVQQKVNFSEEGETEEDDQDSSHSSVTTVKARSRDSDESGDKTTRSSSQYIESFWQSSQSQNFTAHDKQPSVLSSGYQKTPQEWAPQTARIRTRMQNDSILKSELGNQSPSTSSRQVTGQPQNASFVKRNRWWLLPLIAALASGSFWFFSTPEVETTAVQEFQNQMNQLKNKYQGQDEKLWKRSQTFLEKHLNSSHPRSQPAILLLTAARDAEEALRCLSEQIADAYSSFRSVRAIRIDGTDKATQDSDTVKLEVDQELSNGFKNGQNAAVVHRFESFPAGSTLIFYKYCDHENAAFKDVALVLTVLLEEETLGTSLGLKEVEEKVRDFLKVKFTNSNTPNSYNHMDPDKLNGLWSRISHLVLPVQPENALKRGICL
Left-right determination factor 2 (Homo sapiens), sequence (O00292 whole entry, looked up): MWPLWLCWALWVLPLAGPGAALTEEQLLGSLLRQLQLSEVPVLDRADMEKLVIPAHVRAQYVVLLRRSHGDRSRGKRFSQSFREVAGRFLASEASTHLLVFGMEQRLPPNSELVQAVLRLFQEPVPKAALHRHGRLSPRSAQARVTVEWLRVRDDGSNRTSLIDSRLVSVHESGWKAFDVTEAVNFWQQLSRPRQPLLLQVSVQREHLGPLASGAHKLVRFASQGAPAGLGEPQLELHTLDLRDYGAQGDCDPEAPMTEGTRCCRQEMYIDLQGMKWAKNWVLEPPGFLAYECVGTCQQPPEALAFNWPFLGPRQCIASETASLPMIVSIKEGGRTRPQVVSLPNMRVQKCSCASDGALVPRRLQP

`O=C1O[C@@H](c2ccccc2)[C@@H](c2ccccc2)N2[C@@H](c3ccc(O)cc3)[C@]3(C(=O)Nc4ccc(C#CCCO)cc43)[C@@H](C(=O)N3CCN(c4ncccn4)CC3)[C@H]12`: the composite z-score was 0.99 in assay [1]; 0.787 in assay [3]; -0.587 in assay [4]; -0.948 in [5]; -0.512 in assay [6]; -0.232 in [7]. Besides, the composite z-score in assay [8] turned out to be 0.498; in [9], 0.255; in assay [10] it was 0.101. This molecule returned a z-score in [2] of -0.671.

Regarding `COC(=O)c1c(CC[C@@H](CO)NC(=O)N[C@@H](C)Cn2cc(-c3ccccn3)nn2)oc(C(C)=O)c1C(=O)OC`, the composite z-score was 0.683 in [1]; 0.328 in assay [3]; -0.063 in assay [4]; -1.06 in assay [5]; -0.0981 in [6]; 0.123 in assay [7]. Moreover, the figures for the composite z-score in assay [8], in assay [9] and in assay [10] were -0.0926, 0.237 and -0.715, respectively. For the same molecule, in assay [2], the z-score is 0.51.

As to `COCCOC(=O)N1C(=O)[C@@]2(c3cc(C#CC4=CCCCC4)ccc31)[C@H](C(=O)Nc1nc3ccccc3s1)[C@H]1C(=O)O[C@H](c3ccccc3)[C@H](c3ccccc3)N1[C@@H]2c1ccc(O)cc1`, the composite z-score is 1.39 in [1]; 0.647 in assay [3]; 1.07 in assay [4]; 0.641 in [5]; -0.15 in assay [6]; -0.51 in [7]. The composite z-score was -0.483 in assay [8], 0.666 in [9] and 0.42 in assay [10]. The z-score in assay [2] was -1.1.

Consider `C[N+](C)(C)CCCCCCNC(=O)[C@@H]1C[C@@H]2C(=O)N3CCC[C@H]3C(=O)N2[C@@H]1c1ccc(O)cc1`, for which the composite z-score was 0.279 in [1]; 0.994 in assay [3]; -0.31 in [4]; -0.887 in assay [5]; -0.0239 in assay [6]; -0.138 in [7]. Moreover, the composite z-score in [8] was -0.29; in [9], 0.531; in assay [10], 0.341. In [2], this molecule had a z-score of 0.501.

For the molecule `CCCCN1CC=CC23O[C@@H]4/C=C\CCC(C)OC(=O)C4[C@H]2C(=O)N(CCCO)[C@@H]3C1=O` (stereo not given in full), the composite z-score is -0.169 in assay [1]; -0.949 in [3]; -0.0083 in [4]; 0.458 in assay [5]; -0.252 in [6]; 0.535 in [7]. The results for the composite z-score in assay [8], in assay [9] and in assay [10] were -0.362, -0.318 and -0.566, respectively. The molecule also registered a z-score in [2] of -0.398.

On to `C=C[C@@H](OC)[C@H](OC(=O)Nc1ccc(OC)cc1)c1ccc(O)c(F)c1`, for which the composite z-score in [1] is 0.392; in assay [3] it was -0.227; in assay [4], -1.84; in assay [5] it was -1.47; in assay [6], -0.208; in assay [7], 0.0796. Further, the composite z-score in assay [8] is -0.834; in assay [9], 0.302; in assay [10] it was -0.839. In addition, the z-score in [2] amounted to 0.859.

`C=C(COC)/C(=C/C[C@H](OC(=O)c1ccncc1)c1ccccc1OCCO)c1cc(C(=O)OC)ccc1OC`: the composite z-score in assay [1] was 1.43; in assay [3], 0.753; in assay [4], -0.191; in [5], -0.59; in assay [6] it was -0.0687; in assay [7], -0.494. In addition, the composite z-score in [8] is -0.145; in assay [9] it was -0.353; in [10], 0.251. The same molecule returned a z-score in assay [2] of -2.76.

Regarding `Cc1ccc(S[C@]2(C(=O)NCc3ccccc3)CC(=O)N(C3CCCCC3)[C@@H]2c2ccc(CO)cc2I)cc1`, the composite z-score in [1] was 1.23; in assay [3] it was -0.364; in assay [4], 0.699; in assay [5] it was -0.267; in assay [6], 0.205; in [7], -0.0324. Besides, the composite z-score in assay [8] is -0.18; in [9] it was 0.759; in assay [10], 0.604. The molecule further registered a z-score in assay [2] of -2.75.

For `CC(C)C[C@@H]1NC(=O)[C@@H]2C[C@H](C(=O)NCCCCCCN)[C@H](c3cccc(OCCO)c3)N2C1=O`, the composite z-score in assay [1] was 1.46; in assay [3] it was 0.281; in assay [4], 0.861; in [5], -0.0534; in assay [6], -0.0461; in assay [7] it was -0.349. Besides, the results for the composite z-score in assay [8], in assay [9] and in assay [10] were -0.346, 1.13 and 1.67, respectively. This molecule also displayed a z-score in assay [2] of -0.125.

Turning to `COc1cc(NN2C(C(O)c3cc(OC)c(OC)c(OC)c3)C=CC3C(=O)N(C)C(=O)C32)cc(OC)c1OC` (stereo not given), the composite z-score in assay [1] was 1.09; in assay [3] it was -0.229; in [4], 1.34; in assay [5], 0.278; in assay [6], 0.0599; in assay [7] it was 0.23. Also, the results for the composite z-score in [8], in [9] and in assay [10] were 0.849, 0.904 and 1.24, respectively. The molecule also showed a z-score in assay [2] of -0.336.

In the case of `C=C[C@@H](CO)N(Cc1ccc(OC)cc1)S(=O)(=O)c1ccc(Br)cc1`, the composite z-score in assay [1] was 0.19; in assay [3], 0.211; in [4] it was -0.0366; in assay [5], -0.213; in assay [6] it was 0.0377; in [7] it was -0.0709. Further, the composite z-score was -0.201 in [8], 0.572 in assay [9] and -0.0436 in assay [10]. The molecule further had a z-score in [2] of -1.25.

Consider `CC(CO)N1C(=O)[C@@H]2[C@H]3C(=O)OCC=C[C@H]3OC23C=CCN(Cn2nnc4ccccc42)C(=O)[C@@H]13` (stereo not given in full), for which the composite z-score in [1] is -0.931; in assay [3] it was -1.4; in assay [4] it was -0.196; in assay [5], 0.0507; in [6], -0.13; in [7] it was -0.117. The values for the composite z-score in assay [8], in assay [9] and in [10] were 0.0517, -0.607 and -0.975, respectively. The z-score in assay [2] was 0.0368.

Turning to `CCCNC(=O)[C@@]1(Sc2ccc(C)cc2)CC(=O)N(C2Cc3ccccc3C2)[C@@H]1c1ccc(CO)cc1I`, the composite z-score in assay [1] was 1.08; in [3], 0.698; in assay [4], 0.183; in assay [5] it was 0.497; in assay [6], 0.0932; in [7], -0.221. In addition, the composite z-score was found to be 1.17 in [8], 0.604 in [9] and 0.161 in assay [10]. In addition, the z-score in assay [2] was -1.65.

For `Cc1ccc(C(C)CC(O)C2C=CC3C(=O)N(c4ccccc4)C(=O)C3N2Nc2ccccc2)o1` (stereo not given), the composite z-score in assay [1] turned out to be 1.44; in assay [3] it was 0.285; in [4], 1.3; in assay [5], 0.125; in [6] it was 0.0802; in [7] it was 0.308. Besides, the composite z-score came out at 1.5 in [8], 0.789 in assay [9] and 1.3 in [10]. The z-score in assay [2] is -0.741.

As to `C=CC[C@H](OC(=O)Nc1ccc(SC)cc1)c1ccc(O)c2ccccc12`, the composite z-score in assay [1] is 1.4; in assay [3], 0.679; in [4], 1.28; in assay [5] it was 0.411; in assay [6], -0.0819; in assay [7], 0.23. The values for the composite z-score in assay [8], in [9] and in [10] were -0.134, 0.986 and 1.78, respectively. The z-score in [2] was -4.92.

On to `CCCCCN1CC=CC23O[C@@H]4/C=C\CCCOC(=O)C4[C@H]2C(=O)N(C(C)CO)[C@@H]3C1=O` (stereo not given in full), for which the composite z-score was -0.141 in assay [1]; -1.67 in assay [3]; -0.452 in assay [4]; -0.254 in assay [5]; -0.203 in assay [6]; -0.181 in assay [7]. The composite z-score in [8] is -0.0057; in assay [9], -0.111; in [10], 2.97. In addition, in [2], the z-score was -0.646.

Regarding `CCCCC=C[C@@H](NC(=O)OCc1ccccc1Cl)c1ccccc1`, the composite z-score in assay [1] worked out at 1.4; in assay [3], 0.39; in assay [4], 1.35; in [5], 1; in assay [6], 1.08; in assay [7], 1.97. Moreover, the composite z-score in assay [8] is 3.06; in [9] it was 0.28; in [10] it was 0.922. This molecule registered a z-score in [2] of -0.0468.

Source of the values: PubChem BioAssay.
